Our source for the Potency and outcome values is PubChem BioAssay (NCATS).

Assay [1] in a line: P-glycoprotein substrates identified in KB-8-5-11 adenocarcinoma cell line, qHTS therapeutic library screen (AID 1346987). Note: nearly all actives have a fitted effect of over 65% in size. Summed up:
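P-gp-mediated resistance screen: KB-8-5-11 cells treated 72 h with compounds in dose-response. CellTiter-Glo viability.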

Assay [2] can be described thus: Natriuretic polypeptide receptor (hNpr1) antagonism - Pilot counterscreen GloSensor control cell line (AID 1347045; calls by dose curve; note: series mostly up to about 38 µM). Summed up: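 This counterscreen uses HEK293 cells expressing the GIP/pGS-40F cGMP biosensor. Compound-treated cells are challenged with 50 uM sodium nitroprusside, and the luciferase signal is compared before and after stimulation.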
Assay [3] concerns the target Atrial natriuretic peptide receptor 1 (Homo sapiens) (UniProt P16066). The experiment in a line: Natriuretic polypeptide receptor (hNpr1) antagonism - Pilot screen (AID 1347049; calls by dose curve;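 note: agonist-evoked cGMP luminescence read 20 min after hNppA addition; series mostly up to about 58 µM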). Summed up:
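HEK293 cells co-expressing hNpr1 and the GloSensor pGS-40F cGMP luciferase sensor were preloaded with 2% GloSensor reagent for 2 h. Compounds were added for 30 min at room temperature, then cells were stimulated with 0.1 nM hNppA for 20 min before luminescence readout.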

The target of assay [4] is Atrial natriuretic peptide receptor 2 (Homo sapiens) (UniProt P20594). The assay is described as follows: Natriuretic polypeptide receptor (hNpr2) antagonism - Pilot subtype selectivity assay (AID 1347050; calls by dose curve). In outline: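 cGMP-sensor HEK293/hNpr2 cells; 2% GloSensor reagent 2 h RT; compounds 30 min; baseline luminescence read; 1 nM hNppC agonist 20 min RT; final luminescence read by CCD camera. Antagonism = reduced post-agonist signal.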

Assay [5] can be described thus: NS1 protein of Zika virus - qHTS assay to identify small molecule inhibitors in human HEK 293 cells (AID 1347053). Note: series mostly up to about 46 µM; nearly all actives have a fitted effect of over 55% in size. Summed up: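 HEK 293 cells, seeded 20 h at 37 C, were pretreated with compound 1 h, then infected with ZIKV MR766 (MOI = 0.5) for 24 h. NS1 was read by TR-FRET with two anti-NS1 antibodies, normalized to uninfected and infected wells.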
The target in assay [6] is T1, Tyrosine-protein phosphatase non-receptor type substrate 1 (Homo sapiens) + Leukocyte surface antigen CD47 (Homo sapiens) (UniProt P78324+Q08722). The assay is described as follows: CD47-SIRPalpha protein protein interaction - LANCE assay qHTS validation (AID 1347057; active = well fitted curve in the direction sought with a large enough effect in the signal ratio, with a control signal flat, not every such curve was filed as active; the % refers to the signal ratio; note: series mostly up to about 38 µM). Summed up:
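First, His-tagged CD47 and Eu-labelled anti-His antibody met the compound for 30 min; next, site-specifically biotinylated SIRPalpha was added for 30 min; finally streptavidin-APC was added before reading the TR-FRET ratio.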
On the technique in general: TR-FRET usually uses a lanthanide donor and a delayed reading to cut background.

Assay [7] deals with T1, Tyrosine-protein phosphatase non-receptor type substrate 1 (Homo sapiens) + Leukocyte surface antigen CD47 (Homo sapiens). The assay is described as follows: CD47-SIRPalpha protein protein interaction - HTRF assay qHTS validation (AID 1347058; active = well fitted curve in the direction sought with a large enough effect in the signal ratio, not every such curve was filed as active; the % refers to the signal ratio; note: series mostly up to about 38 µM). Summed up:
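TR-FRET read (Ch1/Ch2 ratio) of soluble extracellular CD47 and Avi-biotinylated SIRPalpha domains in PBS pH 7.4 with 0.05% IGEPAL; 7-point compound titration. Sequential 30 min room-temperature steps; non-biotinylated SIRPalpha as control inhibitor.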

The target is the same in assay [8]. The experiment in a line: CD47-SIRPalpha protein protein interaction - Alpha assay qHTS validation (AID 1347059).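 Note: bead proximity luminescence from CD47 binding SIRPalpha after compound preincubation with SIRPalpha.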 In outline: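 Soluble extracellular domains: Avi-tag biotinylated SIRPalpha (25 nM) preincubated 30 min RT with compound, then 6His-CD47 (12.5 nM) 30 min; Ni-NTA acceptor and streptavidin donor beads (10 ug/mL) 30 min, AlphaScreen read. PBS pH 7.4, 0.05% IGEPAL.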
For orientation: Quantitative high-throughput screening tests each substance at several concentrations.

Assay [9] deals with Parathyroid hormone/parathyroid hormone-related peptide receptor (Homo sapiens) (UniProt Q03431). The assay is described as follows: qHTS for PTHR1 Agonists: Optimization Screen against the NCGC LOPAC library (AID 1347079).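 Note: GloSensor cAMP luminescence in HEK-293 GP2 cells expressing human PTHR1 with IBMX.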 In outline: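 Compounds were tested across a qHTS titration. PTHR1-expressing GP2 cells report cAMP rises via GloSensor luminescence after 1 hr compound exposure at 37C with IBMX present.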

A short description of assay [10]: qHTS for Inhibitors of the Functional Ribonucleoprotein Complex (vRNP) of Lassa (LASV) Arenavirus: LASV Primary Screen - GLuc reporter signal (AID 1347082; calls by dose curve; tested in HEK293 reporter line; note: series mostly up to about 57 µM; nearly all actives have a fitted effect of over 60% in size).
A short description of assay [11]: qHTS for Inhibitors of the Functional Ribonucleoprotein Complex (vRNP) of Lassa (LASV) Arenavirus: Viability assay - alamar blue signal for LASV Primary Screen (AID 1347083; calls by dose curve; tested in HEK293 reporter line; note: series mostly up to about 57 µM; nearly all actives have a fitted effect of over 80% in size).
The nature of assay [12]: qHTS for Inhibitors of the Functional Ribonucleoprotein Complex (vRNP) of Lymphocytic Choriomeningitis Arenaviruses (LCMV): Viability assay - alamar blue signal for LCMV Primary Screen (AID 1347085; calls by dose curve; tested in HEK293 reporter line; note: series mostly up to about 57 µM; nearly all actives have a fitted effect of over 80% in size).
Assay [13] concerns the target Nucleoprotein (Lymphocytic choriomeningitis virus (strain Armstrong)) (UniProt P09992). The assay is described as follows: qHTS for Inhibitors of the Functional Ribonucleoprotein Complex (vRNP) of Lymphocytic Choriomeningitis Arenaviruses (LCMV): LCMV Primary Screen - GLuc reporter signal (AID 1347086; calls by dose curve; note: series mostly up to about 57 µM; nearly all actives have a fitted effect of over 70% in size).
Assay [14] can be described thus: qHTS of pediatric cancer cell lines to identify multiple opportunities for drug repurposing: Primary screen for TC32 cells (AID 1347089). Note: nearly all actives have a fitted effect of over 60% in size. Summed up: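 In the primary qHTS, MIPE compounds were tested at 11 concentrations (0.78 nM to 46 µM) and NPC compounds at 8 (0.59 nM to 46 µM) on TC32 cells for 48 h. CellTiter-Glo luminescence gave viability.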
Assay [15] can be described thus: qHTS of pediatric cancer cell lines to identify multiple opportunities for drug repurposing: Primary screen for DAOY cells (AID 1347090). Note: series mostly up to about 46 µM; nearly all actives have a fitted effect of over 55% in size. In outline:
(§1)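 Eight- or eleven-point concentration series, 48 h treatment at 37 degrees C in growth media; readout CellTiter-Glo luminescence. Potency and efficacy were taken from the concentration-response curves.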

Assay [16] is described as follows: qHTS of pediatric cancer cell lines to identify multiple opportunities for drug repurposing: Primary screen for SJ-GBM2 cells (AID 1347091). Note: potency is the fitted concentration of half-maximal effect. In outline:
as §1

A short description of assay [17]: qHTS of pediatric cancer cell lines to identify multiple opportunities for drug repurposing: Primary screen for A673 cells (AID 1347092). Note: nearly all actives have a fitted effect of over 45% in size. In outline:
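48 h compound exposure, A673, 500-1,000 cells/well, 37 degrees C/5% CO2. MIPE: 11-point, 0.78 nM-46 µM; NPC: 8-point, 0.59 nM-46 µM (final). Readout CellTiter-Glo luminescence after 15 min RT.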

A short description of assay [18]: qHTS of pediatric cancer cell lines to identify multiple opportunities for drug repurposing: Primary screen for SK-N-MC cells (AID 1347093). Note: potency is the fitted concentration of half-maximal effect. In outline:
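Metabolically active cells were quantified by ATP-dependent luminescence (CellTiter-Glo, 15 min at room temperature) following 48 h treatment. Cells had been plated at 500-1,000 per well and settled for 5 h beforehand.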

A number with no mark means an inactive call. Results filed as inconclusive are left out. Activity calls are given as the source filed them. Unless noted, calls come from the whole dose curve; as a rule, active = well fitted curve in the direction sought with a large enough effect; inconclusive = small, poorly fitted or top-dose-only effect, or another doubt; inactive = no such curve, though single readings can be large; an effect the other way counts as inactive or inconclusive.

Nucleoprotein (Lymphocytic choriomeningitis virus (strain Armstrong)), sequence (P09992 whole entry, looked up): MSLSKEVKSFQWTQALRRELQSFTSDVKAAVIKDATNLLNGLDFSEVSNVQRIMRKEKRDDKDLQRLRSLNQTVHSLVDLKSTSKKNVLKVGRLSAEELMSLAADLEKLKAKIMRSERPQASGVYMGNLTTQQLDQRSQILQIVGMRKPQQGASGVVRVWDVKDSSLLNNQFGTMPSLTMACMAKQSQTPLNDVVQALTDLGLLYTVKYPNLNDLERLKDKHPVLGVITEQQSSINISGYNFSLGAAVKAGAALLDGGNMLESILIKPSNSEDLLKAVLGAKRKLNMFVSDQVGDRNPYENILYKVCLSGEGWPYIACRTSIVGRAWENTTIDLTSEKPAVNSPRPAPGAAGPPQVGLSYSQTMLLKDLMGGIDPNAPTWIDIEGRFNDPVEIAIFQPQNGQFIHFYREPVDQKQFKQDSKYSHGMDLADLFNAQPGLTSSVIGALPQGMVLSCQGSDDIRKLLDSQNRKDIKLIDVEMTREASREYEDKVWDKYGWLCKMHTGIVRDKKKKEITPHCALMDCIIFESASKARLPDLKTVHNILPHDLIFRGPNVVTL
T1 sequence (P78324 whole entry, looked up): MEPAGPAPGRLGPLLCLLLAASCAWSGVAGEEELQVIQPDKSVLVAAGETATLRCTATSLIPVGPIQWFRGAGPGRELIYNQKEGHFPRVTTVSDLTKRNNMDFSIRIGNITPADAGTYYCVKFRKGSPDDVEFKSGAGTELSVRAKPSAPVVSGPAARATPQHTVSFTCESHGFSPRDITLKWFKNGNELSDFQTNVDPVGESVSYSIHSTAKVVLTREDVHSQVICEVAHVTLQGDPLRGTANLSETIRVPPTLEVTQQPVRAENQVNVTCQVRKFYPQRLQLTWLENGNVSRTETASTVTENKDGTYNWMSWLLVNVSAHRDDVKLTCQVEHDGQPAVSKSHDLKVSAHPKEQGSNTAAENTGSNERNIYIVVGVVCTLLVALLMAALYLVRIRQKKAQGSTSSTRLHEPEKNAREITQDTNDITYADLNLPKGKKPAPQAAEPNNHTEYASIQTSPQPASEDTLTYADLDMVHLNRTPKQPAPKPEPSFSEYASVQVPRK
T1 sequence (Q08722 whole entry, looked up): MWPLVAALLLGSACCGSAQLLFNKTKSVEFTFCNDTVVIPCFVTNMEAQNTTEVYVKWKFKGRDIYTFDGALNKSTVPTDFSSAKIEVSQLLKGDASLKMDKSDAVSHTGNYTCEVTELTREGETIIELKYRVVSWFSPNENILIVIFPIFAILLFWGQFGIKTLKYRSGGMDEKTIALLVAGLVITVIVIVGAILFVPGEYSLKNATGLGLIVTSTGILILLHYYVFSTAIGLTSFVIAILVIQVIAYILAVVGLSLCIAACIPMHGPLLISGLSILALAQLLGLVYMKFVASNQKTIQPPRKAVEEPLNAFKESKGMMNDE
Atrial natriuretic peptide receptor 2 (Homo sapiens), sequence (P20594 whole entry, looked up): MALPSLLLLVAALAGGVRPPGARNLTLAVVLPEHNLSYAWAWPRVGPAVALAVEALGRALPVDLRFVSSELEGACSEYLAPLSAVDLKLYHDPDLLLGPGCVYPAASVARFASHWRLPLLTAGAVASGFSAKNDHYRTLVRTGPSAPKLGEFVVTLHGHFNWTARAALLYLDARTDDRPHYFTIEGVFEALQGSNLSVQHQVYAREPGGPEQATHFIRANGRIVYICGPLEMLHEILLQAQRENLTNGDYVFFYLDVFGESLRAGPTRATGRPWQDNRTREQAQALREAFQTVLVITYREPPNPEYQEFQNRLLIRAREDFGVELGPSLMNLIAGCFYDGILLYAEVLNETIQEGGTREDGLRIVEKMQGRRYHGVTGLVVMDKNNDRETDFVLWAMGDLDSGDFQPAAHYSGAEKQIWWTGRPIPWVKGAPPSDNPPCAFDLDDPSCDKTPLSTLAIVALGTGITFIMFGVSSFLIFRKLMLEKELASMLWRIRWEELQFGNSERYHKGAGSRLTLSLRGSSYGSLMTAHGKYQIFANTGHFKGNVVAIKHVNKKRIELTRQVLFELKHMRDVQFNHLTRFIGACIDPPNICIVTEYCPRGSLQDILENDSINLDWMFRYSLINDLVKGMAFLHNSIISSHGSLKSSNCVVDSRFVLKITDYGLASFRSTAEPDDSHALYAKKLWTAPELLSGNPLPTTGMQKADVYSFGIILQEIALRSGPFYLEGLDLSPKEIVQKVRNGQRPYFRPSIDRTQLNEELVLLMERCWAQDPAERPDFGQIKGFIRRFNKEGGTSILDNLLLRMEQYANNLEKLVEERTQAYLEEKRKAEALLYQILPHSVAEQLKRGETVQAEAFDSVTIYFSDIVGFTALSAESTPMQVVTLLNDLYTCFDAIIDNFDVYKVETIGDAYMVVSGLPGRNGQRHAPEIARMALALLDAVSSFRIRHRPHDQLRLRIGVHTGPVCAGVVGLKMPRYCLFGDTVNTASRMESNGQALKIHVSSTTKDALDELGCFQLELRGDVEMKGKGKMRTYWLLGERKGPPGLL
Parathyroid hormone/parathyroid hormone-related peptide receptor (Homo sapiens), sequence (Q03431 whole entry, looked up): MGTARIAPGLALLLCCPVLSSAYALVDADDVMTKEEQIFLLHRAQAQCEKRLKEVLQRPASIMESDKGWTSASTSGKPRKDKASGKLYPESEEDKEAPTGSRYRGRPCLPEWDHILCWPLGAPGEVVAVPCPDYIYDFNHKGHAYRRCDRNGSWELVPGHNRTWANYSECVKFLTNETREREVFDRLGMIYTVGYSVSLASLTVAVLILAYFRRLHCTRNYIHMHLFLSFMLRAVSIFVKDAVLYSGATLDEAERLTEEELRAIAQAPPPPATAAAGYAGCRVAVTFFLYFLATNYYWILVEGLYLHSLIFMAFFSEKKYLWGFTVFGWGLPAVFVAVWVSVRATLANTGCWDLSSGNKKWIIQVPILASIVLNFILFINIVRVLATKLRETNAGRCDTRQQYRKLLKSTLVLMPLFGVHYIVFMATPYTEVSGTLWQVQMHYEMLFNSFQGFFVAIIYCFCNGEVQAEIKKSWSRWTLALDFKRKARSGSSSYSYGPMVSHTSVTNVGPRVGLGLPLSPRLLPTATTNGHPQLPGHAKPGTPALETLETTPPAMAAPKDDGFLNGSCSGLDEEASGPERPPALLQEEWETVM
Atrial natriuretic peptide receptor 1 (Homo sapiens), sequence (P16066 whole entry, looked up): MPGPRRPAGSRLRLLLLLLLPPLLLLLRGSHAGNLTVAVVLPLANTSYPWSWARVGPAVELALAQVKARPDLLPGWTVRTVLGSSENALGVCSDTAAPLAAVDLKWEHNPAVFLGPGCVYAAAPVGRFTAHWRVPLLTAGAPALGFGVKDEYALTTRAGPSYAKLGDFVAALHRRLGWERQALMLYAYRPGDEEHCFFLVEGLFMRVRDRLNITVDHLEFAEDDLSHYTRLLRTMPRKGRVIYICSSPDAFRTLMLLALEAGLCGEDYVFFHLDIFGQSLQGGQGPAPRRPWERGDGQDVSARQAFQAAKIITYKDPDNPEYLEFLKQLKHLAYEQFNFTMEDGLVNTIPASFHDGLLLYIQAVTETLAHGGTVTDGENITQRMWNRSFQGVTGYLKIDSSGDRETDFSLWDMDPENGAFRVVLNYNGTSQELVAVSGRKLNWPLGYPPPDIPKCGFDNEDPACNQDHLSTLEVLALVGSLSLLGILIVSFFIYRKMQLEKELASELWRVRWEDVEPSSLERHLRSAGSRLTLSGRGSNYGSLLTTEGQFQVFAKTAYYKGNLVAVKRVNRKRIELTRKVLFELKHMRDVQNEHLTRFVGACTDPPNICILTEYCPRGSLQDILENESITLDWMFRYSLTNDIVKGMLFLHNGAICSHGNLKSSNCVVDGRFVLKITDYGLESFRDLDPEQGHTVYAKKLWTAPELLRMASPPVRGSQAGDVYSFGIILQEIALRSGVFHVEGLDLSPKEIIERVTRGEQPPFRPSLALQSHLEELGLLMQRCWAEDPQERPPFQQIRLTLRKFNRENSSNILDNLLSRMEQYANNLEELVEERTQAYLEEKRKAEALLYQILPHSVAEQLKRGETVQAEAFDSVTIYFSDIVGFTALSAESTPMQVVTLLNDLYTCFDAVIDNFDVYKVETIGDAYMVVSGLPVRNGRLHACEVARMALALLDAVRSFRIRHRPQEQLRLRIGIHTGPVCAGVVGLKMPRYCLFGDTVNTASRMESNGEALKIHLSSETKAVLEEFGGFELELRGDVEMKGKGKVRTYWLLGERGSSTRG

Consider `CC(NC(C)(C)C)C(=O)c1cccc(Cl)c1` (configuration not stated), for which the Potency entry in assay [1], in [10], in [11], in [12], in [13] and in assay [14] was “inactive” throughout. Moreover, the Potency entry in assay [15], in assay [16] and in assay [17] was “inactive” each time. Moreover, the molecule was classed as inactive in assay [2], in assay [3], in [4], in assay [5], in assay [6] and in [7]. Also, the outcome in assay [8] and in assay [9] was inactive.

For `NC1=NC(=O)C(c2ccccc2)O1` (configuration not stated), the Potency result in assay [1], in assay [10], in assay [11], in [12], in assay [13] and in assay [14] was “inactive” each time. Further, the Potency entry in assay [16] and in assay [17] was “inactive” in each case. Further, the result in [5] was inactive.

As for `CNCC(=O)c1ccc(O)c(O)c1`, the Potency result in assay [1], in assay [10], in [11], in assay [12], in assay [13] and in assay [14] was “inactive” throughout. Also, the Potency result in assay [15], in assay [16], in [17] and in [18] was “inactive” throughout. Also, the outcome in assay [5] was inactive.

Take `Clc1ccc(C(c2ccc(Cl)cc2)C(Cl)(Cl)Cl)cc1`: the Potency entry in [1], in [10], in assay [11], in assay [12], in assay [13] and in assay [14] was “inactive” each time. The Potency result in assay [16] is “inactive”. The outcome in [5] was inactive. Also, the Potency in [18] was 5.31 µM (active).

As to `CN[C@@H](C)Cc1ccccc1`, the Potency entry in [1], in assay [10], in assay [11], in assay [12] and in [13] was “inactive” in each case.

As to `COP(=S)(OC)Oc1ccc(SC)c(C)c1`, the Potency entry in assay [1], in assay [10], in assay [11], in assay [12], in assay [13] and in assay [14] was “inactive” each time. For the same molecule, the Potency result in assay [16], in [17] and in assay [18] was “inactive” each time. Moreover, in assay [5], the molecule was classed as inactive.

On to `O=C1c2ccccc2C(=O)c2ccccc21`, for which the Potency entry in assay [1], in [10], in assay [11], in assay [12], in [13] and in assay [14] was “inactive” throughout. Besides, the Potency entry in assay [16] and in assay [17] was “inactive” throughout. Moreover, the call in assay [5] was inactive.

As to `COC(=O)C(Cl)C(=O)OC`, the Potency entry in assay [1], in assay [10], in assay [11], in [12], in [13] and in [14] was “inactive” in each case. The Potency entry in assay [15], in assay [16], in assay [17] and in [18] was “inactive” in each case. In addition, the outcome in assay [5] was inactive.

With `Nc1ccccc1`, the Potency result in assay [1], in [10], in [11], in assay [12], in [13] and in assay [14] was “inactive” each time. Further, the Potency entry in assay [15], in [16], in assay [17] and in assay [18] was “inactive” each time. Besides, the call in assay [5] was inactive.

`O=C1OC(c2ccc(O)c(S(=O)(=O)O)c2)(c2ccc(O)c(S(=O)(=O)O)c2)c2c(Br)c(Br)c(Br)c(Br)c21`: the Potency result in [1], in assay [10], in assay [11], in [12], in assay [13] and in assay [14] was “inactive” in each case. In addition, the Potency entry in assay [15], in [16], in [17] and in [18] was “inactive” throughout. In addition, the call in assay [5] was inactive.

`CC(C)=CC1C(C(=O)OCN2C(=O)C3=C(CCCC3)C2=O)C1(C)C` (configuration not stated): the Potency entry in assay [1], in assay [10], in [11], in assay [12], in assay [13] and in assay [14] was “inactive” each time. In addition, the Potency entry in assay [17] is “inactive”. For the same molecule, the molecule was called inactive in assay [5]. Moreover, in [16], the Potency was 21.1 µM (active).
